Source: publication PMC4336329 (PLoS ONE, 2015)
Among all 310,000 compounds or so, about 14,000 (4.5%) showed an effect of 50% or more. The effect is printed as a negative number. Only a selection was taken, and strong results are over-represented in it overall.

biological target: human ether-à-go-go-related gene (hERG) potassium channel (human, UniProt Q12809); assay: primary screen, population patch clamp on CHO cells stably expressing hERG; higher = less effect of the substance
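Further: peak tail current of the secondary pulse compared with the same well before compound.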

Sequence of human ether-à-go-go-related gene (hERG) potassium channel (Q12809 whole entry, looked up): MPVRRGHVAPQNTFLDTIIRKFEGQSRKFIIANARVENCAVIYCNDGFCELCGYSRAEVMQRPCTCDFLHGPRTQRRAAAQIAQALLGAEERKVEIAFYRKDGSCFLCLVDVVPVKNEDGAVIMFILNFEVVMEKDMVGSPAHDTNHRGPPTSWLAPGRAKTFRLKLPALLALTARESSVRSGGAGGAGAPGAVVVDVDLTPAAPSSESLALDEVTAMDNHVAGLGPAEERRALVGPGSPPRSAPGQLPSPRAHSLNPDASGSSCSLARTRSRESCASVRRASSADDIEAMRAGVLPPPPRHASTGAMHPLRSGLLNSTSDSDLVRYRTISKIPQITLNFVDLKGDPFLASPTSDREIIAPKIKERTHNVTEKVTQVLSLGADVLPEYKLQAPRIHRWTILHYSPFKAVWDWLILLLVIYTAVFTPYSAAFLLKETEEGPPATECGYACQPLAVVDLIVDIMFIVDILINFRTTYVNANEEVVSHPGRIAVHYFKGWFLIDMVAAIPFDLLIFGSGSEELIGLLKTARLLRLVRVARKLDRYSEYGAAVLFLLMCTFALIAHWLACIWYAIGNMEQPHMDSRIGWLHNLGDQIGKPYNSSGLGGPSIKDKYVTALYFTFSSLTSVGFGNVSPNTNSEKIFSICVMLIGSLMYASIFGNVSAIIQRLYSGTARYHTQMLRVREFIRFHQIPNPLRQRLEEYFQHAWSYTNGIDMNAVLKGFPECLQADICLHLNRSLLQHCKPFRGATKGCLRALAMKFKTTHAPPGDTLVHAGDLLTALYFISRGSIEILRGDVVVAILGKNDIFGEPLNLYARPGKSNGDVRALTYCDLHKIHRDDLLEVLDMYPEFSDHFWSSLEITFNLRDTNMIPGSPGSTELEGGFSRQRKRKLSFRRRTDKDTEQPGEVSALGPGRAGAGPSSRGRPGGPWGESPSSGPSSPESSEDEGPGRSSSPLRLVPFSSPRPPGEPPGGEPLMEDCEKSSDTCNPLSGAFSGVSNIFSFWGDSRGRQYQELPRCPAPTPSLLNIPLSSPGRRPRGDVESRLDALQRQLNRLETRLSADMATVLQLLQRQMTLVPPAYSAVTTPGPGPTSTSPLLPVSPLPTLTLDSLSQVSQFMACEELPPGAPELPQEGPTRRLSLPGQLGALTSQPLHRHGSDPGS

Row | SMILES | hERG current change (%, negative = inhibition) at 10uM
1 | CC1CCC(C(C)C)C(OC(=O)CSc2nc(N)cc(=O)[nH]2)C1 (stereo not drawn) | 12.7%
2 | Cc1ccnc2nc(C(=O)OCCOc3ccc(Cl)cc3)nn12 | -56.2%
3 | O=C(Cc1ncc(C(F)(F)F)cc1Cl)N1CCN(c2ccccn2)CC1 | -17.2%
4 | Cc1nc(N)c(C#N)c(-c2ccccc2)c1C | -10.4%
5 | COc1cc(N2C(=O)CC3(CCCC3)CC2=O)cc(OC)c1OC | 4.04%
6 | C#CCOc1c(Cl)cc(/C=N/O)cc1OC | 4.04%
7 | O=C(c1cc(-c2ccc(Cl)cc2Cl)on1)N1CCCC1 | -0.203%
8 | COC(=O)C1(C)NC(c2ccc(Cl)cc2)C2C(=O)N(c3ccccc3)C(=O)C21 (stereo not drawn) | -3.27%
9 | O=C(Nc1ccc(Br)cc1)/C(=C/c1cccc([N+](=O)[O-])c1)NC(=O)C1CCCCC1 | -16%
10 | Fc1ccc(-n2cc(CNCCc3ccccn3)c(-c3ccccc3Cl)n2)cc1 | -89.9%
11 | O=[N+]([O-])c1cc2c(cc1Br)CCN2 | 11.2%
12 | COC(=O)c1cc(S(=O)(=O)N(C)c2ccc(C)c(C)c2)c[nH]1 | -20.2%
13 | CCCCCCn1c(O)c(C=NCCN2CCOCC2)c(=O)[nH]c1=O | -7.56%
14 | COc1ccc(N(C(=O)c2ccc(F)cc2)C2=CC3CCC(C2)N3C)cc1.Cl (stereo not drawn) | -71.5%
15 | CC(C)(C)c1cnnn1-c1ccc(NC(=O)c2ccc3c(c2)OCO3)cc1 | -17.4%
16 | O=C(c1cccn2c(=O)c3ccccc3nc12)N1CCN(c2ccccn2)CC1 | -53%
17 | CCN1CCCC1CN(Cc1cc2ccc(C)cc2[nH]c1=O)C(=S)Nc1ccc(OC)cc1OC (stereo not drawn) | -74.5%
18 | CCOc1cc(C(=O)Nn2cnnc2)cc(OCC)c1OCC | 13.8%
19 | CCN(CC)CCNc1nc2c(c(=O)[nH]c(=O)n2C)n1CC(O)COc1ccc(Cl)cc1Cl (stereo not drawn) | -70.2%
20 | O=C(N/C(=C\c1cccc([N+](=O)[O-])c1)C(=O)N1CCOCC1)c1cccc(Br)c1 | -4.26%
21 | Cc1ccc(C(=O)Nc2cc3c(oc2=O)CCCC3=O)cc1 | -2.47%

Row | SMILES | hERG current change (%, negative = inhibition) at 10uM
22 | CN(C)CCCN(C(=O)c1sc2ccccc2c1Cl)c1nc2ccc(F)cc2s1.Cl | -19.7%
23 | COCC(C)NC(=O)/C(=C/c1ccccc1)c1ccccc1 (stereo not drawn) | -25%
24 | O=C(CCC(=O)N1CCN(c2cccc(Cl)c2)CC1)c1cccs1 | -56.8%
25 | CC(C)c1nc2sc3c(c2c(=O)n1N)CC(C)(C)OC3 | 8.71%
26 | O=C(C1CCCN(Cc2ccccc2F)C1)N1CCc2ccccc2C1.O=C(O)C(=O)O (stereo not drawn) | -22.6%
27 | CS(=O)(=O)N(CC(=O)Nc1ccc(S(=O)(=O)N2CCOCC2)cc1)c1cccc(F)c1 | -9.72%
28 | CC(=O)c1ccc(-n2nncc2C)cc1 | 19.8%
29 | C=CCNC(=S)N1CCN(Cc2ccccc2)CC1.O=C(O)C(=O)O | 6.48%
30 | CC(C)COC(=O)c1ccc(NC(=O)C2C3CCC(C3)C2C(=O)O)cc1 (stereo not drawn) | 7.41%
31 | C=C1CCN([C@@H](CC(C)C)C(=O)N2CCOCC2)S(=O)(=O)c2ccccc21 | 13.3%
32 | Cc1ccc(OCC(=O)N2N=C(C(F)(F)F)CC2(O)C(C)(C)C)cc1C (stereo not drawn) | -15.9%
33 | Cc1ccc2c(cnn2C(=O)CCCC(=O)NC(C)c2ccccc2)c1 (stereo not drawn) | -5.97%
34 | CCOc1cccc2sc(N(CCCN(C)C)C(=O)Cc3ccccc3)nc12.Cl | -80.2%
35 | CCCOc1ccccc1-n1sc2c(c1=S)-c1cc(OC)cc3c1N(C(=O)C3=O)C2(C)C | 18.5%
36 | CCOC(=O)C1(Cc2cccc(F)c2)CCN(C(=O)C2CCOCC2)CC1 | -15%
37 | COc1ccc(-c2c[n+]3c4n2CCCCC4=C(c2ccc(Br)cc2)C3)cc1.[Br-] | -75.1%
38 | Cc1c(NC(=O)C(C)OC(=O)c2cccs2)c(=O)n(-c2ccccc2)n1C (stereo not drawn) | 3.46%
39 | COc1ccccc1CCNC(=O)C(=O)NCC1OCCN1S(=O)(=O)c1ccc([N+](=O)[O-])cc1 (stereo not drawn) | -46.7%
40 | Cc1cccc(N2C(=O)C(O)=C(C(=O)c3cccs3)C2c2ccc(F)cc2)n1 (stereo not drawn) | 14.9%
41 | COCCCNC(=O)c1cn(-c2cccc(OC)c2)c(=O)c2ccccc12 | 18.1%
42 | COCCCNC(=O)c1ccc(CS(=O)(=O)c2cccc(C(F)(F)F)c2)o1 | -8.62%

Row | SMILES | hERG current change (%, negative = inhibition) at 10uM
43 | CCOc1ccc(NC(=O)COC(=O)c2c(OC)cccc2OC)cc1 | -1.27%
44 | Cn1c(SCC(=O)N2CCCc3ccccc32)nc2cccnc21 | 9.85%
45 | Cc1ccc(SCC2=NNC(=O)C2)cc1 | -3.78%
46 | Cc1cc(NCc2ccccc2)c2ccccc2n1.Cl | -67.5%
47 | CCCN(CC(=O)Nc1ccccc1C)C(=O)Cc1c(C)nc2ccccc2c1C | -77.4%
48 | COc1ccccc1N1CCN(C(=O)c2ccc(S(=O)(=O)N3CCCCCC3)cc2)CC1 | -39.8%
49 | CCOC(=O)c1sc(NC(=S)NC(=O)C23CC4CC(CC(C4)C2)C3)cc1C | 20.2%
50 | O=C(COc1ccc(Cl)cc1)N1CCN(C/C=C/c2ccccc2)CC1 | -70.7%
51 | CC(NC(=O)c1ccc(S(=O)(=O)N(C)C)cc1)c1ccc(-n2ccnc2)cc1 (stereo not drawn) | -74%
52 | COCCNC(=O)CCCCCNS(=O)(=O)c1ccc(C)cc1 | 8.18%
53 | Cn1c(=O)c2c(SCc3ccccn3)nc(C3CC3)nc2n(C)c1=O | 6.51%
54 | COc1ccc(-c2nn(-c3ccccc3)cc2/C=N/N2C(=O)CSC2=S)cc1 | -6.34%
55 | COc1ccc(/C=N/NC(=O)c2ccc(OC)c(OC)c2)cc1COc1c(F)c(F)c(F)c(F)c1F | 5.91%
56 | CCOc1ccc(CCNC(=O)Nc2ccccc2C)cc1OCC | 5.4%
57 | CSc1ccc(-c2sc(Nc3ccccc3)n[n+]2-c2ccc(F)cc2)cc1.[Cl-] | 1.55%
58 | Cc1cc(C(=O)Nc2ccccc2C)c2ccccc2n1 | 14.1%
59 | Br.CCCCn1c(=N)n(CC(=O)O)c2ccccc21 | 22.4%
60 | O=C(Nc1ccc2c(c1)OCO2)c1ccc(N2C(=O)c3ccccc3C2=O)cc1 | -5.61%
61 | O=C(O)C(=O)O.c1ccc(COc2ccc(OCCN3CCCCC3)cc2)cc1 | -70.2%
62 | Cc1ccc(N2C(=O)[C@@H]3Cc4ccccc4CN3C2=O)cc1 | -3.34%
63 | Cc1c(C(=O)NCCSCc2cccc(C(F)(F)F)c2)cnn1-c1ccc(Cl)cc1 | -30.6%

Row | SMILES | hERG current change (%, negative = inhibition) at 10uM
64 | Cc1cc(N)n(-c2nc(-c3cccnc3)nc3ccccc23)n1 | -27.4%
65 | Cc1ccc(NCc2nnc(SCc3ccc(C#N)cc3)n2Cc2ccco2)c(C)c1 | -70.8%
66 | CCC(=O)Nc1cccc(C(=O)/C=C/c2ccccc2)c1 | -37%
67 | Cc1ccc(S(=O)(=O)N2CCCN(C(C)c3nc4ccccc4c(=O)[nH]3)CC2)cc1 (stereo not drawn) | -25.6%
68 | CC1(C)Cc2ccccc2-c2nc3n(c(=O)c21)CCCS3 | 12.8%
69 | CCOC(=O)c1nc(Nc2cc(Cl)ccc2OC)c2ccccc2n1 | 6.83%
70 | CN1CCN(CC(=O)Nc2ccc(OC(F)(F)F)cc2)CC1.Cl | -65.1%
71 | O=C(Nc1ccccc1Cl)c1cc(S(=O)(=O)N2CCOCC2)cs1 | -9.07%
72 | COc1cc(CNCCc2ccccc2)cc(Cl)c1OCc1ccccc1.Cl | -18.7%
73 | OCC1(Cc2cccc(C(F)(F)F)c2)CCN(Cc2cc(F)cc(F)c2)CC1 | -43.4%
74 | Cc1ccc(C(=O)Nc2cccc(S(=O)(=O)N3CCCC3)c2)o1 | -9.98%
75 | O=C(/C=C/c1ccco1)Nc1ccc(N2CCCC2)cc1 | 10.5%
76 | FC(F)Oc1ccc(-n2cc(-c3ccc(Cl)cc3)[n+]3c2CCCCC3)cc1.[Br-] | -78.3%
77 | CCN(CC)CCNC(=O)c1cc(-c2ccc(Br)s2)nc2ccccc12 | -9.2%
78 | COc1ccccc1NC(=O)C1=C(C)Nc2nnnn2C1c1cc(Br)ccc1OC (stereo not drawn) | -0.22%
79 | Cc1ccc(C(=O)Nc2cccc(C(F)(F)F)c2)cc1NC(=O)c1nccnc1N | 8.61%
80 | Cl.O=C(CN1C2=NCCN2c2ccccc21)N1CCOCC1 | 9.79%
81 | Cc1ccc2c(c1)N(C(C)C(=O)NCCc1ccccc1)C(=O)CO2 (stereo not drawn) | 7.21%
